In ChEMBL document CHEMBL4513216, “Probing the Open Global Health Chemical Diversity Library for Multistage-Active Starting Points for Next-Generation Antimalarials” (ACS Infect Dis, 2020):
Among all 69,000 compounds or so, about 8,600 (12%) showed an effect of 50% or more. Many of the other results were omitted from the sample, so strong results are more common in it than they were.

tested on: Plasmodium berghei; experiment: Screen against P. berghei liver stage (PbLuc), transformed with Luciferase, at 10uM; assay type: functional, HepG2; conditions: tested at 10 uM

How did the INHIBITION turn out when `OC1CCN(c2ccc(CNc3nc4ccccc4o3)cc2F)CC1` was run?
Its INHIBITION is -37.7%.

How did the INHIBITION turn out when `CC(C)C(=O)Nc1cccc(C(=O)Nc2ccccn2)c1` was run?
Its INHIBITION is 8.99%.

For `COc1ccc(CC2CN(C(=O)c3coc(C)n3)CCO2)cc1` (configuration not stated), which INHIBITION is on record?
Its INHIBITION is 9.05%.

`Cc1cc(C)n(NC(=O)c2ccccc2F)c(=O)c1` was tested. Which INHIBITION did it give?
Its INHIBITION is 47.1%.

How did the INHIBITION turn out when `OCCNc1cc(N2CCC(n3cc(C4CCCC4)nn3)CC2)ncn1` was run?
Its INHIBITION is 28%.

For `O=C(Cc1ccsc1)N1C[C@@H]2OCCN(CC3CC3)[C@@H]2C1`, which INHIBITION is on record?
The INHIBITION was 31.4%.

With `CCOc1ccc(OCc2nc3c(c(=O)[nH]2)CCNC3)cc1` as the compound, how does the INHIBITION read?
Its INHIBITION is 26.7%.

Which INHIBITION does the source give for `O=C(C1CC=CC1)N1C[C@@H]2CN(Cc3ccsc3)CCO[C@@H]2C1` here?
The INHIBITION was 53.2%.

With `Cn1ncc2c(N3CCCC4(CCNC4)C3)nc(C(C)(C)C)nc21` (configuration not stated) as the compound, how does the INHIBITION read?
The INHIBITION was 63.8%.

With `c1cnc(N2CCC(NCc3cnc(C4CCC4)s3)CC2)nc1` as the compound, how does the INHIBITION read?
The INHIBITION was -22%.

Which INHIBITION does the source give for `CC(C)NC(=O)C1CN(C(=O)Nc2ccccc2)CC12CCOCC2` (configuration not stated) here?
Its INHIBITION is 17.6%.

For `Cc1noc(CN(Cc2ccco2)Cc2cccc3c2OCO3)n1`, which INHIBITION is on record?
Its INHIBITION is 30.3%.

`Cc1cnn(CC2CN(CC(=O)N(C)c3nccs3)CCO2)c1` (configuration not stated) was tested. Which INHIBITION did it give?
Its INHIBITION is 11.8%.

`O=C1CCCc2[nH]c(=O)c(C(=O)N3CCc4ccccc4C3)cc21` was tested. Which INHIBITION did it give?
The INHIBITION was 14.1%.

Which INHIBITION does the source give for `CC(C)C1CN(C(=O)c2ccccc2)CCS1` (configuration not stated) here?
Its INHIBITION is 61.3%.

For `Cc1csc(NC(=O)c2ccc(NC(=O)N3CCOCC3)cc2)n1`, which INHIBITION is on record?
The INHIBITION was -37.4%.

With `Cc1nnc2n1CCN(C(C(=O)N1CCCCC1)c1ccccc1)C2` (configuration not stated) as the compound, how does the INHIBITION read?
Its INHIBITION is 11.15%.

With `Cc1cccc(CN2CCCC2c2cncc(Nc3nncs3)n2)c1` (configuration not stated) as the compound, how does the INHIBITION read?
Its INHIBITION is 46.2%.

Which INHIBITION does the source give for `Cn1cc(C(=O)NCC(Cc2cccc(F)c2)N2CCCCC2=O)nn1` (configuration not stated) here?
Its INHIBITION is 6.83%.

`COc1ccc(N2CCCC3(C2)CN(c2nncs2)CCO3)cc1` (configuration not stated) was tested. Which INHIBITION did it give?
Its INHIBITION is 65.6%.

How did the INHIBITION turn out when `CN(C)CC1CN(Cc2cccc(C#N)c2)Cc2nccn2C1` (configuration not stated) was run?
Its INHIBITION is -62.8%.

For `CCCS(=O)(=O)NCC(C)c1ccc(F)c(F)c1` (configuration not stated), which INHIBITION is on record?
The INHIBITION was 10%.

How did the INHIBITION turn out when `COC(=O)[C@H]1C[C@@H](O)CCN1S(=O)(=O)c1ccc(F)cc1F` was run?
The INHIBITION was 34.2%.

For `O=C(O)c1ccc(S(=O)(=O)Nc2cnn(CC(F)(F)F)c2)cc1`, which INHIBITION is on record?
Its INHIBITION is 72.8%.

Which INHIBITION does the source give for `O=C(NCC1(N2CCOCC2)CCSC1)Nc1ccncc1` (configuration not stated) here?
The INHIBITION was 18.6%.

`COc1ccc(-n2ccc(C(=O)N3CCN(C)CC3C)n2)cc1` (configuration not stated) was tested. Which INHIBITION did it give?
Its INHIBITION is 20.9%.

How did the INHIBITION turn out when `CN1C(=N)NC(=O)/C1=C/c1ccc(-c2ccc(Br)cc2)o1` was run?
The INHIBITION was 10.1%.

With `O=C1NC2(CCN(C(=O)Cc3ccsc3)CC2)CC1c1ccccc1` (configuration not stated) as the compound, how does the INHIBITION read?
The INHIBITION was -4.88%.

How did the INHIBITION turn out when `CC(=O)N1CCCC2(CCN(c3ccccc3)C2=O)C1` (configuration not stated) was run?
The INHIBITION was 2.58%.

With `O=C(NCc1nn(-c2ccccc2)c2c1CCC2)NC1CC1` as the compound, how does the INHIBITION read?
Its INHIBITION is 30.2%.

How did the INHIBITION turn out when `O=C(Nc1nncs1)N1CCC(CCc2ccc(O)cc2)CC1` was run?
The INHIBITION was 12.5%.

Which INHIBITION does the source give for `COCCNC(=O)c1cc2c(s1)CCN2S(C)(=O)=O` here?
The INHIBITION was 6.55%.

`COCCS(=O)(=O)N(Cc1cscn1)c1ccccc1` was tested. Which INHIBITION did it give?
Its INHIBITION is 22.8%.

How did the INHIBITION turn out when `CN(C)CCNC(=O)C1Cc2nc(-c3ccsc3)sc2N1CC1CC1` (configuration not stated) was run?
The INHIBITION was -16.2%.

How did the INHIBITION turn out when `CNC(=O)CN1CCOCC2(CCCN(Cc3ccc(F)cc3)C2)C1` (configuration not stated) was run?
The INHIBITION was 53.1%.

How did the INHIBITION turn out when `Cc1cc(C)nc(N2CCC(C(=O)Nc3ncc[nH]3)CC2)n1` was run?
The INHIBITION was 47.9%.

`Cc1cc(C)n2c(CCCNS(=O)(=O)c3ccccc3)nnc2n1` was tested. Which INHIBITION did it give?
The INHIBITION was 34.6%.

Which INHIBITION does the source give for `CN1CCN(c2ncc(-c3cnccn3)c([C@H]3CCCO3)n2)CC1` here?
The INHIBITION was 14.7%.

For `Cc1ccc(NCc2ccccc2C#N)cc1-n1cnnn1`, which INHIBITION is on record?
Its INHIBITION is 10.6%.

Which INHIBITION does the source give for `COCCNc1nnc(-c2cnc(C)cn2)s1` here?
Its INHIBITION is -54.1%.

For `O=C(NCC1(O)CCc2ccccc2C1)c1cccs1` (configuration not stated), which INHIBITION is on record?
Its INHIBITION is 36.3%.

How did the INHIBITION turn out when `CCc1nc(C2CCCN2Cc2ccno2)no1` (configuration not stated) was run?
The INHIBITION was 19.6%.

Which INHIBITION does the source give for `CC1=Nc2c(c(O)nn2C(C)C)C(c2cn(C)nc2C)S1` (configuration not stated) here?
Its INHIBITION is 33.3%.

`COC(=O)CCC(=O)N1CCc2nc(C(=O)N3CCCCC3)sc2CC1` was tested. Which INHIBITION did it give?
The INHIBITION was 57.1%.

How did the INHIBITION turn out when `Cc1cc(NC(=O)NCC(O)COc2ccccc2)n(C)n1` (configuration not stated) was run?
The INHIBITION was 25.365%.

Which INHIBITION does the source give for `CC(C(=O)NCCN1CCOCC1)n1cncn1` (configuration not stated) here?
The INHIBITION was -2.33%.

For `COC(=O)N1CCCN(Cn2nc(C)c(Br)c2C)CC1`, which INHIBITION is on record?
The INHIBITION was 13%.

Which INHIBITION does the source give for `Cc1cc(-c2cc(S(=O)(=O)N3C[C@H](C4CC4)[C@@H](N)C3)c(C)s2)on1` here?
Its INHIBITION is 45.3%.

For `COC(=O)c1ncccc1N1CCCCC1`, which INHIBITION is on record?
The INHIBITION was 89.1%.

With `CC(C)(C)n1nnnc1CN(CCc1ccccc1)Cc1ccccc1` as the compound, how does the INHIBITION read?
Its INHIBITION is 65.7%.

With `COc1cc(C2SCC(=O)Nc3[nH]ncc32)cc2c1OCO2` (configuration not stated) as the compound, how does the INHIBITION read?
Its INHIBITION is 30.2%.

With `CCNC(=O)[C@@H]1C[C@H](N)CN1C(=O)CCc1ccccc1Cl` as the compound, how does the INHIBITION read?
The INHIBITION was -6.83%.

With `CS(=O)(=O)N1CC2(CCCN(CC3CC3)C2)Cc2ccccc21` (configuration not stated) as the compound, how does the INHIBITION read?
Its INHIBITION is 54.9%.

How did the INHIBITION turn out when `Cc1ccccc1CCC1CCCN(Cc2nnc(-c3ccco3)o2)C1` (configuration not stated) was run?
The INHIBITION was 35.6%.

For `CS(=O)(=O)NCCN1CCCC1c1noc(C2CC2)n1` (configuration not stated), which INHIBITION is on record?
Its INHIBITION is 0.914%.

For `Cn1cnnc1C1CCN(C(=O)c2cc3c(s2)CCC3)CC1`, which INHIBITION is on record?
Its INHIBITION is 9.14%.

Which INHIBITION does the source give for `O=C(c1ccc[nH]1)N1CCn2cc(Cn3cccn3)nc2C1` here?
The INHIBITION was 74.2%.
